Measurements taken from PubChem BioAssay AID624255 (Broad Institute, 2012).
About 4,600 (6%) of roughly 77,000 compounds were called active. About 1% were inconclusive and are not listed.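 The calls were made as follows: active = mean inhibition above about 93%, with at least 55% of replicates each passing it (limit read from the data, passing the limit was not always enough); inconclusive = only one of those two conditions holds; inactive = neither condition holds.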 The full list was thinned out, with actives kept by preference.

Test: growth inhibition of T. cruzi in host fibroblasts – cell-based, beta-gal Tulahuen parasites, NIH3T3 host, luminescence, primary screen (AID 624255)
Settings: T. cruzi beta-gal in NIH3T3, GalScreen luminescence, 90 h; at 8.34 µM; stronger effect = higher value

Structure (SMILES) | inhibition
CC=Cc1ccc2n(c1=O)C[C@@H]1[C@@H](CO)[C@H](C(=O)N3CCc4ccccc4C3)N(C(=O)C3CCC3)[C@H]21 (mixture of isomers) | 39.9% (inactive)
CCCC#Cc1ccc2c(c1)O[C@@H](CN(C)C(=O)CC)[C@H](C)CN([C@H](C)CO)S2(=O)=O | 68.6% (inactive)
O=C(c1cccnc1)N1C[C@H]2[C@@H](c3ccccc31)[C@H](CO)N2C(=O)C1CCCCC1 | 19.5% (inactive)
Cc1ccc(-c2ccc([C@H]3[C@H](CO)N4CCCCN(Cc5cncnc5)C[C@@H]34)cc2)cc1 | 96% (active)
C[C@@H]1CN([C@H](C)CO)C(=O)c2cc(NC(=O)Nc3ccc(F)cc3)ccc2O[C@@H](C)CCCCO[C@@H]1CN(C)CC1CCCCC1 | 115% (active)
O=C(CC1CC1)N1[C@@H]2CN(S(=O)(=O)c3ccc(F)cc3)c3ccccc3[C@@H]2[C@@H]1CO | 19.2% (inactive)
Cc1noc(C)c1NC(=O)Nc1ccc2c(c1)C(=O)N([C@H](C)CO)C[C@H](C)[C@@H](CN(C)S(C)(=O)=O)OCCCC[C@H](C)O2 | 11.5% (inactive)
Cc1noc(C)c1NC(=O)N(C)C[C@H]1OCCCC[C@H](C)Oc2ccc(NC(=O)Nc3ccccc3)cc2C(=O)N([C@H](C)CO)C[C@@H]1C | -11.2% (inactive)
CC(C)C#Cc1ccc2c(c1)O[C@H](CN(C)Cc1ccccc1)[C@H](C)CN([C@@H](C)CO)S2(=O)=O | 111% (active)
COCC(=O)Nc1ccc2c(c1)OC[C@@H](C)N(Cc1cocn1)C[C@@H](C)[C@@H](OC)CN(C)C2=O | -2.18% (inactive)
N#C[C@@H]1[C@@H](c2ccc(-c3ccccc3)cc2)[C@@H](CO)N1C(=O)Cc1ccccc1 | 31% (inactive)
Cc1cccc(-c2ccc([C@H]3[C@@H](CO)N4CCCCN(Cc5cncnc5)C[C@H]34)cc2)c1 | 104% (active)
O=S(=O)(c1ccc(F)cc1)N1CCCCN2[C@H](C1)[C@H](c1ccc(C3=CCCCC3)cc1)[C@@H]2CO | 99.1% (active)
OC[C@@H]1[C@H](c2ccc(C#CC3(O)CCCC3)cc2)[C@H]2CN(Cc3cncnc3)CCCCN12 | 101% (active)
CNC[C@@H]1OCCCC[C@H](C)Oc2ccc(NC(=O)Nc3ccccc3)cc2C(=O)N([C@H](C)CO)C[C@H]1C | 28.6% (inactive)
C[C@@H]1CCCCO[C@H](CN(C)C(=O)CCCN(C)C)[C@H](C)CN([C@H](C)CO)C(=O)c2cc(NC(=O)CCC(F)(F)F)ccc2O1 | 16.6% (inactive)
O=C(NC[C@@H]1[C@@H](c2ccccc2)[C@@H](CO)N1Cc1ccccn1)C1CCC1 | 31.9% (inactive)
Cc1ccc(S(=O)(=O)N(C)C[C@@H]2OCCCC[C@H](C)Oc3ccc(NS(=O)(=O)c4cn(C)cn4)cc3C(=O)N([C@H](C)CO)C[C@@H]2C)cc1 | 39.1% (inactive)
C[C@H]1CCCCO[C@H](CN(C)Cc2ccccc2)[C@@H](C)CN([C@@H](C)CO)C(=O)c2cc(NC(=O)c3ccccc3)ccc2O1 | 102% (active)
CCCN1C[C@H](C)[C@H](OC)CN(C)C(=O)c2cc(NC(=O)C3CCOCC3)ccc2OC[C@@H]1C | -22.2% (inactive)
Cc1noc(C)c1NC(=O)N(C)C[C@@H]1OCCCC[C@H](C)Oc2ccc(NC(=O)NC3CCCCC3)cc2C(=O)N([C@H](C)CO)C[C@@H]1C | 22.8% (inactive)
OC[C@H]1[C@H](c2ccc(-c3ccccc3F)cc2)[C@H]2CN(Cc3cncnc3)CCCCN21 | 69.5% (inactive)

Structure (SMILES) | inhibition
CCCNC(=O)C[C@H]1C[C@@H]2c3cc(NS(=O)(=O)c4cccc(OC)c4)ccc3O[C@@H]2[C@@H](CO)O1 | -11.6% (inactive)
COc1ccc(NC(=O)N[C@@H]2CC[C@H](CC(=O)NC3CCC3)O[C@H]2CO)cc1 | 16% (inactive)
C[C@@H]1CN([C@H](C)CO)S(=O)(=O)c2ccc(C#CCC3CCCC3)cc2O[C@H]1CN(C)C(=O)CC1CC1 | 119% (active)
C/C=C/c1cnc2c(c1)C(=O)N([C@@H](C)CO)C[C@@H](C)[C@@H](CN(C)C(=O)C1CCOCC1)O2 | -31.5% (inactive)
OC[C@@H]1[C@H](c2ccc(C3=CCCC3)cc2)[C@H]2CN(Cc3ccncc3)CCCCN12 | 75.8% (inactive)
CO[C@H]1CC[C@@H]2CCOc3c(C#N)cccc3C(=O)N(C)C[C@H](C)C(=O)N(C)C[C@H]1O2 | 30.6% (inactive)
CO[C@H]1CN(C)C(=O)c2cc(NS(C)(=O)=O)ccc2OC[C@@H](C)N(C)C[C@@H]1C | 13.7% (inactive)
C[C@@H]1CCCCO[C@@H](CN(C)Cc2ccc(C(=O)O)cc2)[C@H](C)CN([C@H](C)CO)C(=O)c2cc(NS(=O)(=O)c3cccs3)ccc2O1 | -101% (inactive)
COc1ccccc1NC(=O)N[C@H]1C=C[C@@H](CC(=O)N[C@@H](C)c2ccccc2)O[C@@H]1CO | 3.52% (inactive)
C/C=C/c1ccc2c(c1)O[C@H](CN(C)C(=O)Cc1ccncc1)[C@@H](C)CN([C@@H](C)CO)S2(=O)=O | 20.3% (inactive)
C[C@H]1CCCCO[C@@H](CN(C)Cc2ccc3c(c2)OCO3)[C@@H](C)CN([C@@H](C)CO)C(=O)c2cc(NS(=O)(=O)c3ccc(F)cc3)ccc2O1 | 73.3% (inactive)
C[C@@H]1CN([C@H](C)CO)C(=O)Cc2cc(NC(=O)Nc3ccccc3)ccc2O[C@@H]1CN(C)Cc1ccc(C(F)(F)F)cc1 | 86.5% (inactive)
O=C(C[C@H]1CC[C@H]2[C@@H](COC[C@@H](O)CN2Cc2cccc(C(F)(F)F)c2)O1)NCc1ccncc1 | 73.9% (inactive)
CN(C)CC#Cc1ccc([C@H]2[C@@H](CO)N(C(=O)C3CCC3)[C@H]2C#N)cc1 | 69.2% (inactive)
Cn1cnc(S(=O)(=O)N2C[C@H](O)COC[C@@H]3O[C@H](CC(=O)NCc4cccc(F)c4)CC[C@H]32)c1 | 34.3% (inactive)
O=C(C[C@@H]1CC[C@@H]2[C@H](COC[C@H](O)CN2C(=O)Cc2ccccc2)O1)NC1CCC1 | 27.2% (inactive)
COc1ccc(NC(=O)Nc2ccc3c(c2)C(=O)N([C@@H](C)CO)C[C@H](C)[C@@H](CN(C)Cc2ccc4c(c2)OCO4)O3)cc1 | 31.2% (inactive)
CC(=O)N1CC[C@@H]2[C@@H](CO)N(C)c3ccc(-c4ccc(C#N)cc4)cc3[C@@H]21 | 52.3% (inactive)
O=C(C[C@@H]1C[C@@H]2c3cc(NC(=O)CC4CC4)ccc3O[C@@H]2[C@@H](CO)O1)NCCN1CCCCC1 | -43.9% (inactive)
Cc1ccc(S(=O)(=O)N2C[C@H](O)COC[C@H]3O[C@H](CC(=O)N[C@H]4CCN(Cc5ccccc5)C4)CC[C@@H]32)cc1 | -33.7% (inactive)
COc1cccc(-c2ccc3c(c2)[C@@H]2[C@@H](CCN2C(=O)CN2CCOCC2)[C@H](CO)N3)c1 | 88.3% (inactive)
O=C(C[C@@H]1CC[C@@H]2[C@H](COC[C@H](O)CN2S(=O)(=O)c2ccc(Cl)cc2)O1)N[C@@H]1CCN(Cc2ccccc2)C1 | 43.9% (inactive)

Structure (SMILES) | inhibition
CN1C(=O)c2cc(NS(C)(=O)=O)ccc2OC[C@H]2O[C@H](CC(=O)NCc3ccccc3)CC[C@H]21 | -19.6% (inactive)
O=C(C[C@H]1CC[C@@H]2[C@H](COC[C@@H](O)CN2C(=O)Nc2ccc(C(F)(F)F)cc2)O1)NCCc1ccncc1 | 57% (inactive)
O=S(=O)(c1ccccc1)N1CC[C@@H]2[C@@H](CO)Nc3ccc(C#Cc4cccc(F)c4)cc3[C@@H]21 | 105% (active)
COc1cccc(S(=O)(=O)N[C@H]2CC[C@H](CCN)O[C@H]2CO)c1 | -31.7% (inactive)
CCCC#Cc1ccc2c(c1)O[C@H](CN(C)C(=O)CC)[C@@H](C)CN([C@H](C)CO)S2(=O)=O | 94.9% (active)
CC(C)(O)C#Cc1ccc([C@H]2[C@@H](CO)N3CCCCN(C(=O)c4ccncc4)C[C@H]23)cc1 | 10.9% (inactive)
C[C@H](CO)N1C[C@H](C)[C@H](CN(C)C)Oc2cc(C#CC3CC3)ccc2S1(=O)=O | -175% (inactive)
C[C@@H]1CN([C@@H](C)CO)S(=O)(=O)c2ccc(C#Cc3ccncc3)cc2O[C@@H]1CN(C)S(=O)(=O)c1ccccc1 | 11.5% (inactive)
CCN(C[C@@H]1[C@@H](c2ccccc2)[C@H](CO)N1C(C)=O)C(=O)NC(C)C | 7.85% (inactive)
O=S(=O)(NCC[C@H]1CC[C@@H](NS(=O)(=O)c2cccc(Cl)c2)[C@@H](CO)O1)c1cccc(F)c1 | 11.3% (inactive)
CCNC(=O)[C@@H]1[C@@H](CO)[C@@H]2Cn3c(ccc(-c4ccncc4)c3=O)[C@@H]2N1Cc1cc(F)ccc1F | 80.1% (inactive)
CN1[C@@H]2CN(C(=O)c3ccc(F)cc3)c3ccccc3[C@@H]2[C@@H]1CO | -2.39% (inactive)
O=C(Nc1ccccc1)N[C@@H]1CC[C@H](CCNS(=O)(=O)c2ccccc2F)O[C@@H]1CO | -32.8% (inactive)
C[C@@H]1CN([C@@H](C)CO)C(=O)CCCn2cc(nn2)CO[C@@H]1CN(C)S(=O)(=O)c1cccc(F)c1 | -8.28% (inactive)
O=C(Cc1ccccc1)N1CC[C@H]2[C@H](CO)Nc3ccc(-c4ccccc4F)cc3[C@H]21 | 111% (active)
O=C(C[C@@H]1CC[C@@H]2[C@H](COC[C@@H](O)CN2Cc2ccccc2)O1)NCCc1ccccc1 | 13.4% (inactive)
C[C@H](CO)N1C[C@H](C)[C@H](CN(C)S(=O)(=O)c2cccc(F)c2)Oc2ncc(/C=C/c3ccccc3)cc2C1=O | 107% (active)
COc1cccc(S(=O)(=O)N2C[C@@H](O)COC[C@@H]3O[C@H](CC(=O)Nc4ccccc4)CC[C@H]32)c1 | 109% (active)
C/C=C/c1ccc([C@H]2[C@@H](CO)N(C(C)=O)[C@H]2CNC(=O)c2ccncc2)cc1 | 72.7% (inactive)
CCNC(=O)C[C@H]1CC[C@@H](NC(=O)C2CCOCC2)[C@@H](CO)O1 | 40% (inactive)
